Each structure is given as a SMILES string. The panel holds about 83,000 compounds, 20% with a hit somewhere; the sample as a whole holds those more often.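 Step 1: grow cells in 96-well plates. Step 2: add test compound at a single concentration. Step 3: incubate 48 h. Step 4: record percent growth.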 A number with no mark means an inactive call. Calls of active or inactive are those of the source. The calls were made as follows: active = growth percent below 10; inactive = the rest.

Some test systems named below: NCI-H23 lung; NCI-H226 lung; NCI-H322M lung; HOP-62 NSCLC; NCI-H460 lung; HOP-92 NSCLC; NCI-H522 lung; A549/ATCC NSCLC; 786-0 renal; COLO 205 colon; DU-145 prostate; K-562 leukemia; MALME-3M melanoma; MDA-MB-231 breast; RXF 393 renal; SF-268 CNS; SF-295 CNS; SF-539 CNS; UACC-257 melanoma; M14 melanoma.
Common to all, as to test: NCI-60 one-dose screen, 48 h (100 = growth as untreated, 0 = no growth, -100 = all killed)
Conditions in all cases: 10 µM unless noted

Consider `CC(=O)Oc1ccc(C)cc1C`, for which the growth in the assay on NCI-H23 lung was 103%; with NCI-H226 lung, 107%; in the assay on NCI-H322M lung, 108%; with HOP-62 NSCLC, 105%; in the assay on NCI-H460 lung, 115%; in the assay on HOP-92 NSCLC it was 105%. Also, the growth is 101% in the assay with NCI-H522 lung; 100% in the assay with A549/ATCC NSCLC; 100% in the assay on 786-0 renal; 125% with COLO 205 colon; 110% in the assay with DU-145 prostate; 101% with K-562 leukemia. The growth is 104% in the assay on MALME-3M melanoma; 104% in the assay with MDA-MB-231 breast; 114% with RXF 393 renal; 104% in the assay on SF-268 CNS; 106% in the assay on SF-295 CNS; 99% in the assay on SF-539 CNS. The figures for the growth in the assay with UACC-257 melanoma and with M14 melanoma were 106% and 103%, respectively.

Regarding `C=CCN=c1sc2c(n1NC(=O)c1cc3ccc1CCc1ccc(cc1)CC3)C(=O)c1ccccc1C2=O`, the growth with NCI-H23 lung was -34.1% (active); in the assay on NCI-H226 lung, 48.5%; with NCI-H322M lung it was 67.8%; in the assay with HOP-62 NSCLC, 19.5%; in the assay on NCI-H460 lung, 12.7%; in the assay with HOP-92 NSCLC, 21.5%. Moreover, the growth with NCI-H522 lung was -20.2% (active); with A549/ATCC NSCLC, 23.3%; in the assay with 786-0 renal, -21.8% (active); in the assay on COLO 205 colon it was 19.2%; in the assay on DU-145 prostate it was -90.7% (active); in the assay with K-562 leukemia, -12.3% (active). Also, the growth with MALME-3M melanoma was -88.6% (active); in the assay with MDA-MB-231 breast it was -6.76% (active); with RXF 393 renal it was -26.3% (active); with SF-268 CNS it was 8.79% (active); in the assay on SF-295 CNS it was 69.2%; with SF-539 CNS it was -98.3% (active). The values for the growth in the assay with UACC-257 melanoma and with M14 melanoma were -72.6% (active) and -93.9% (active), respectively.

In the case of `COc1ccc(OC)c(Nc2nnc(-c3ccc(O)c(OC)c3)o2)c1`, the growth was 70.7% in the assay with NCI-H23 lung; 77.1% with NCI-H226 lung; 86.9% with NCI-H322M lung; 77.6% in the assay on HOP-62 NSCLC; 82.8% in the assay on NCI-H460 lung; 85.1% in the assay with HOP-92 NSCLC. The growth with NCI-H522 lung was 61.1%; with A549/ATCC NSCLC, 75.5%; in the assay on 786-0 renal, 36.7%; with COLO 205 colon, 117%; in the assay on DU-145 prostate it was 51.4%; in the assay with K-562 leukemia it was 32.3%. The growth with MALME-3M melanoma was 79.9%; in the assay with MDA-MB-231 breast it was 69.4%; in the assay with RXF 393 renal, 52.7%; in the assay on SF-268 CNS, 68.8%; with SF-295 CNS, 100%; in the assay with SF-539 CNS, 49.9%. Further, the results for the growth with UACC-257 melanoma and in the assay on M14 melanoma were 115% and 74.6%, respectively.

`CCOC(=O)C/C(=N\Nc1cc(=O)[nH]c2ccc(Br)cc12)C(=O)OCC`: the growth in the assay on NCI-H23 lung is 91.2%; with NCI-H226 lung, 86.9%; in the assay on NCI-H322M lung, 92.9%; in the assay on HOP-62 NSCLC, 95.9%; in the assay on NCI-H460 lung, 101%; in the assay with HOP-92 NSCLC, 76.2%. Besides, the growth was 95.2% with NCI-H522 lung; 106% in the assay with A549/ATCC NSCLC; 106% in the assay with 786-0 renal; 107% with COLO 205 colon; 104% with DU-145 prostate; 24.2% with K-562 leukemia. Also, the growth in the assay with MALME-3M melanoma is 90.5%; in the assay with MDA-MB-231 breast, 102%; with RXF 393 renal it was 104%; in the assay on SF-268 CNS it was 100%; in the assay on SF-295 CNS, 102%; in the assay with SF-539 CNS, 99.8%. The values for the growth in the assay on UACC-257 melanoma and in the assay on M14 melanoma were 111% and 96.8%, respectively.

`CCCCNC(=O)CC1=C(C)/C(=C/c2[nH]c(-c3ccc[nH]3)cc2OC)N=C1C`: the growth was 48.6% in the assay on NCI-H23 lung; 36.7% in the assay on NCI-H226 lung; 50% with NCI-H322M lung; 50.5% with HOP-62 NSCLC; 7.8% (active) in the assay with NCI-H460 lung; -19.8% (active) in the assay on HOP-92 NSCLC. The growth in the assay with NCI-H522 lung is 17%; in the assay on A549/ATCC NSCLC it was 12.4%; with 786-0 renal it was 16.1%; with COLO 205 colon, 17.2%; in the assay on DU-145 prostate, 34.6%; in the assay on K-562 leukemia it was 1.68% (active). The growth with MALME-3M melanoma was 34%; with MDA-MB-231 breast, 13.5%; in the assay with RXF 393 renal, 59.4%; with SF-268 CNS, 27%; in the assay on SF-295 CNS it was 14.6%; in the assay with SF-539 CNS, 27.8%. In addition, the growth was 5.48% (active) with UACC-257 melanoma and -43.1% (active) in the assay with M14 melanoma.

On to `COc1cc2c(c(OC)c1OC)CCC(c1cccc(C(=O)Nc3ccc(C#N)cc3)c1)O2` (stereo not given), for which the growth was 40.6% with NCI-H23 lung; 33% in the assay on NCI-H226 lung; 77.4% in the assay on NCI-H322M lung; 72.1% in the assay with HOP-62 NSCLC; 56.5% in the assay on NCI-H460 lung; 52.3% in the assay with HOP-92 NSCLC. Also, the growth in the assay with NCI-H522 lung is 38.4%; in the assay on A549/ATCC NSCLC, 50.9%; with 786-0 renal it was 80.6%; in the assay on COLO 205 colon, 84.8%; in the assay with DU-145 prostate, 66.5%; in the assay with K-562 leukemia, 20.4%. Besides, the growth is 58.2% in the assay on MALME-3M melanoma; 49.4% in the assay on MDA-MB-231 breast; 78.8% in the assay with RXF 393 renal; 80.1% with SF-268 CNS; 42.5% in the assay on SF-295 CNS; 68.8% in the assay on SF-539 CNS. Also, the results for the growth in the assay on UACC-257 melanoma and in the assay with M14 melanoma were 44.5% and 37.7%, respectively.

With `COC(=O)C1Cc2ccccc2CN1C(=O)c1ccc2c(c1)Cc1ccccc1-2` (stereo not given), the growth with NCI-H23 lung is 35.9% [50 µM]; with NCI-H226 lung, 45.3% [50 µM]; with NCI-H322M lung, 68.2% [50 µM]; in the assay with HOP-62 NSCLC, 76.6% [50 µM]; in the assay on NCI-H460 lung, 34.4% [50 µM]; in the assay on HOP-92 NSCLC, 48.5% [50 µM]. In addition, the growth is 18.5% [50 µM] in the assay with NCI-H522 lung; 27.3% [50 µM] with A549/ATCC NSCLC; 54% [50 µM] in the assay on 786-0 renal; 32.2% [50 µM] in the assay on COLO 205 colon; 59.8% [50 µM] with DU-145 prostate; 21.2% [50 µM] in the assay with K-562 leukemia. Besides, the growth is 17.7% [50 µM] in the assay on MALME-3M melanoma; 42.3% [50 µM] with MDA-MB-231 breast; 51.2% [50 µM] in the assay on RXF 393 renal; 49.3% [50 µM] in the assay with SF-268 CNS; 30.2% [50 µM] in the assay with SF-295 CNS; 70.1% [50 µM] in the assay on SF-539 CNS. Moreover, the growth is 29% [50 µM] in the assay on UACC-257 melanoma and 30.9% [50 µM] in the assay with M14 melanoma.

Turning to `COc1ccc(-c2cc(-c3cccnc3)nc3sc4c(=O)[nH]c(-c5ccc(Cl)cc5)nc4c23)cc1OC`, the growth in the assay with NCI-H23 lung is 98.8%; with NCI-H226 lung, 79.1%; in the assay on NCI-H322M lung it was 104%; in the assay on HOP-62 NSCLC it was 88.3%; in the assay with NCI-H460 lung it was 90.9%; with HOP-92 NSCLC, 75.1%. The growth in the assay on NCI-H522 lung was 78.6%; with A549/ATCC NSCLC it was 82.8%; in the assay with 786-0 renal, 89.2%; with COLO 205 colon, 91.2%; in the assay with DU-145 prostate, 105%; in the assay with K-562 leukemia it was 85.7%. Also, the growth with MALME-3M melanoma was 115%; in the assay with MDA-MB-231 breast, 76.7%; with RXF 393 renal it was 103%; in the assay with SF-268 CNS, 93.4%; in the assay on SF-295 CNS, 99.5%; in the assay with SF-539 CNS, 96.1%. The results for the growth in the assay on UACC-257 melanoma and in the assay on M14 melanoma were 97.5% and 106%, respectively.

These data come from PubChem BioAssay (NCI).
